The full ranking holds about 59,000 sequences; the median of the read-out is about -0.00055, and the lowest 2% start at about -2. This is one part of a sample in which the lowest values are shown more often than they occur.

A short description of the experiment: Identification of proteins required for the processing of the EWS-FLI1 nascent transcript.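 Also: robust z of luciferase light less the median z of siRNAs with the same seed.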 The conditions noted are these: TC32 Ewing sarcoma NR0B1-luc vs CMV-luc (EWS-FLI1 target promoter against control promoter), 48 h; screened at 20 nM (by protocol). How it is done: Ewing sarcoma (ES) cells depend on the EWS-FLI1 fusion transcription factor for cell survival. Using an assay of EWS-FLI1 activity and genome-wide siRNA screening we have identified proteins required for the processing of the EWS-FLI1 nascent transcript. Parallel genome-wide siRNA-mediated RNAi screens were conducted in Ewing sarcoma TC32 cell lines expressing a luciferase (luc) reporter protein driven by either the promoter of the EWS-FLI1 target gene NR0B1 (TC32-NR0B1-luc) or the CMV promoter (TC32-CMV-luc). Luciferase activity was assessed 48 hours post siRNA-transfection.
Twenty microl of serum-free media containing Lipofectamine RNAiMax (0.05 microl) was added to wells containing siRNA (0.8 pmol). Lipid and siRNA were allowed to complex for 45 min at ambient temperature before addition of 600 cells in RPMI-1640, 20% FBS to yield final transfection mixtures containing 20 nM siRNA in RPMI-1640, 10% FBS. Luciferase expression was measured using OneGlo (Promega, Madison, WI). The genome-wide screening campaign was conducted using Ambion's human genome library version 4.1 (Ambion, Austin TX). This library targets approximately 21000 human genes, three siRNAs per gene. Each siRNA is arrayed in an individual well of a 384-well plate. Parallel transfections were conducted in TC32-NR0B1-luc and TC32-CMV-luc cell lines and luciferase expression (OneGlo, Promega) was assayed 48 h later on a PerkinElmer Envision 2104 Multilabel plate reader (PerkinElmer, Waltham, MA). Qiagen's AllStars Negative control was incorporated on all screening plates for normalization (16 wells per plate). Qiagen, Germantown, MDsiGL4 was incorporated as a positive transfection control (16 wells per plate) on all plates. […] The raw luciferase data for the NR0B1- and CMV-luc screens were normalized and z-score-MAD transformed using standard methods (Chung et al., 2008). The miRNA-like seed sequence of every siRNA was determined and the median z-score for all siRNA sequences with the same seed sequence was calculated. This z-score was subtracted from the z-score associated with each siRNA with that seed sequence to generate a seed-adjusted z-score value (Z) that was used when the results for the three siRNAs corresponding to each gene were compared (Marine et al., 2012)
Regarding UCAACCUUUACUGAAGGCC against ARNTL, the seed-corrected z-score is -0.133. In the case of UGAAUGGACAGUAUCUCUG against CCDC54 it was -0.774; in that of UUUCCAUAGGAGACGAUGC against CTSG, 0.0794. Consider UGUAGUACACUCUUGUUCU against GOLGA8G, for which the seed-corrected z-score was -0.318. For the sequence AUAGGUUCCUGUCUGUUGG against PYCRL, the seed-corrected z-score was 0.415.

On to AUAGCGAUUAUUCUCACAG against PDHA1, for which the seed-corrected z-score was 0.0331. On to AUUUGGACCAGUAUGCUUC against HNRNPH1, for which the seed-corrected z-score is -2.98. In the case of UGGUUAGCAAUGCAUAUUC against SV2C it was 0.364. In the case of AGAGAAUAAAGAGCUGGAC against TMEM79 it was 0.267. Next, UGGAUUAGCAUGACAGACC against COPB1: -2.98; UAGUGAUAGAUACUGUUCC against HGF: -0.568. With AUACCGAUCAUAGCACAUC against OR2A12, the seed-corrected z-score was found to be 0.195. Next, AACUAAACCAGCUCGCUUC against LRRC8C: 2.39; AAAGAUCAAAUCUGAUUCC against MRPL19: -0.8; UUGAUUUUCUCCUCCAUCC against JAKMIP1: -0.126. In the case of UCUUCGUCCACAUUGGUUC against EPG5 it was -11.6; in that of UUCUUUCAAAUUUCGGUUG against SOX13, 0.262; in that of UAUCUAGUGCAGUAUAUCG against COPS2, 0.174. Next, AUCGUCUUGACUGUGGUCC against CEACAM1: -0.766; UACAGGUAGGAGUUGUCCU against PRKACG: 0.0436; UCAUCAUCAAUCACGGACG against BAP1: -2.03.

For AAAAUUUCAUCCAUCAAUC against NUS1, the seed-corrected z-score was 0.0341.

For UCUGGUGAACGACUCUUGC against MGMT, the seed-corrected z-score was 0.137. The sequence UUGGUUAUCCUCUAUACCC against MTERF3 displayed a seed-corrected z-score of 0.193. Next, AUAUUUCAAGGCAAGCUUC against DNAJC5: 0.415; UUACAUCCAAUUGUAAAGG against C5orf22: -2.74; AAACCCUUCACAGUCUUGG against LOC388955: 0.158.

For the sequence UUUGAGUCCACCACGAAGC against MYH3, the seed-corrected z-score was -0.0465. Regarding UAGGUGUGCAUCAUAGUAA against C11orf94, the seed-corrected z-score amounted to -0.539. In the case of AGUUGUCCAAUGCAGAUGU against ZDHHC24 it was -0.264; in that of UGACGGCUGGUCGUGAUCU against SPDYE2, 0.00759; in that of UUGGAUACAAAGGAACAAC against DHX32, -0.291. In the case of AUAGCUGUGAGACAUCAGG against PRCD it was -2.08; in that of UUGUAGUACAUUAACCUUG against ANKRD26, 0.963. Next, UCUCGGUUCAUUUUCUUGA against HOXC10: 0.936; UCCAUAACCUGUUCUACGC against NFU1: 0.244; UACAUUCUUGGUUUCAACC against LOC729860: 1.84.

Consider AAUCAUGCCCUUUUUGUGG against FPR2, for which the seed-corrected z-score is -2. Sequence AAAGAUAUCAGUGACGAAG against HIST1H2BA returned a seed-corrected z-score of -0.152. On to UAUUGUAAGAGUACACGUC against IGSF5, for which the seed-corrected z-score was -0.00495.

As for UAUUAUCCAGGAUUAAUUC against TMED5, the seed-corrected z-score is 0.444. Consider AUAGUGUCGAUAAAAACCU against CHRNA1, for which the seed-corrected z-score is 0.527. Consider UGUUUCUCUGACUUGAGUG against IFI27L2, for which the seed-corrected z-score was -2.28. Take AGCUAUAUUAUUCACAGCC against BTF3L4: the seed-corrected z-score was determined as -0.0759.

The sequence UUAGUUGAGGGUGAUCCCG against MXRA5 yielded a seed-corrected z-score of 0.422. Next, UUUGGAGCAAGUAAUCCCU against ATP5SL: 0.0327; UCCGGAUAUACUGUGCUUC against PCMTD2: 0.0601; UCUACUAUCAUUGUCCCUU against TAL1: 0.0482. UAUGGUUACAAAGGGAACU against ZNF669: the seed-corrected z-score was determined as 0.508.

The sequence AACUUGGUAGCGGCUUUGG against CDHR1 showed a seed-corrected z-score of -0.12. In the case of UGGGUAGUUAGACUUGAUC against ZNF160 it was -2.52. For the sequence UAGGAGCAGAGGAAUCUUC against SLC35F4, the seed-corrected z-score was 0.0717. Next, UUAGUCUCAGCAUCGGCUC against KIAA1210: -0.103; UGAGGCUCCAGUUUCAGGC against SLC3A2: 1.53.

The sequence UUGGGUUUCGGACCUCUCU against CBX7 had a seed-corrected z-score of 0.219.

For AGAGUUGUCAGAAGGGCGG against NCR2, the seed-corrected z-score is -5.82. As to UUUGCGAUCUUCGAAGCCC against REEP3, the seed-corrected z-score came to -0.668. UUUCUGUCCAGCAUAUGUA against SSU72: the seed-corrected z-score was -0.804. Next, UGAUCAUCAGCGGUGAGGC against HMGB3P19: -1.07; UCUAAUUCUGCGGCUUUUC against SCAMP1: -0.0112; UUGCAAUGCAUGGUGCACC against FAM136A: -1.35. In the case of AUCGCUUUGAGGUUAGAGG against SYT3 it was -0.878; in that of UAAGAUACUAUGGGAAAUA against C20orf166-AS1, -2.11; in that of UGAUGAGAUAGAGCCGUGC against TRIM56, -0.836. In the case of UAAAUAGCAGCAUCUACUC against PPM1E it was 0.41. For UUCUCGUCGAGGUAGAUUU against ITM2C, the seed-corrected z-score was 0.584.

For the sequence UGGAGUAAGAGCUAUACGC against CYTIP, the seed-corrected z-score was -0.125.

Take AAAAAUAUCUGUGAUUCUG against WNK1: the seed-corrected z-score turned out to be 0.399. Next, UCAGGAUCAUGAGUAGGCG against DEPDC5: 1.12; AUUGCAGUCACGAUGAUGG against OR52I2: -1.16; UUCUGUUCUACCUCGCUUC against WDR60: -1.36.

As to UGCCGUUUCAUCUUGUACC against NKX2-4, the seed-corrected z-score was -2.69.

UGCUGUAUAAUAUCCUUGC against GALNT3: the seed-corrected z-score is 0.503.

UCGCUGAUUAGCUUUCUCC against CUX2: the seed-corrected z-score is 0.0999. Next, UCAGCUGAUUCAUUAGAGG against TRIM44: -0.356; AACAGGACAAUUUUAGCAC against OR1L1: -2.6. In the case of UACCCAUACGGAGUAGCGA against ASMTL it was -0.0723; in that of AUACAGAACAUAGUGGUUG against PSMD3, -1.41. Turning to UUUGGUGCACGUAACUUGG against C6orf203, the seed-corrected z-score is -2.05. Take UCUUAGACCCUGGAGGUGG against TBRG4: the seed-corrected z-score is -0.178. Regarding CACCAGGAUGGUUUGGUUG against BRICD5, the seed-corrected z-score is 1.06. Next, UCUCUAUCAGUUCUCUUGG against RBM20: -0.358. Consider UAUCUUGCUGGUGUGUGUG against MAX, for which the seed-corrected z-score is -0.878. Next, UUGUCAAAAAGUCCUUUUG against GINS3: 0.092; AAGUUUAGCAAAGACCUGC against VPS39: -2.66; UAUGGAGCAGGUAAUAGAG against ZNF311: 0.514. For AAUGUAAGGCCUUAAAUCG against MRPS27, the seed-corrected z-score was 0.696.

For AAACUUAGUAGAGUUGUCC against LOC342541, the seed-corrected z-score stood at 0.528. Next, UAGGAAAUCAUCUCCCUCC against TMEM169: -3.9; UCCGCUUUAACCCUGCUUC against PRDM2: -0.723; AAGAUGUCUGUGGUCAUGG against PLCB2: 1.04. On to UUCAUUCUCUGCAAAAUCC against NSMCE1, for which the seed-corrected z-score is -0.305.

On to AAUGGUUUCACCGGCAGCG against IFRD2, for which the seed-corrected z-score is -2.09. Next, AAUGUGAUCAAAAAUAGCC against NAT2: 0.2. In the case of UCACAAACCACGUUACACG against PABPC3 it was -0.495. In the case of UUUAGGAACCUUGACUAGC against GTF2F2 it was 0.153; in that of UUCUUAUUGAGUUUCAGCC against MSN, 0.564. GGCUGGUCGUGAUCUUUCC against SPDYE2: the seed-corrected z-score was found to be 0.846.

For AUAGGUGCGACUCUCAUCC against SYMPK, the seed-corrected z-score is -2.35. Turning to AAACCAAACAAGGAUACCU against C20orf173, the seed-corrected z-score is 2.47. In the case of AUCAUUAUCCUUCUCAUCC against IRF6, the seed-corrected z-score is -0.561. In the case of AACGUGUCACCACAUAUGG against MAPK10 it was -2.05; in that of UCAAUAACCAUGAAGAUGC against FAM162A, 0.76.

Take AUCCGGUACACCAUGUGGU against CYTH2: the seed-corrected z-score is -0.326. Next, UAUAGAACAAGGUAAAUCC against MTF2: 0.208; UCCUUAAUUUGAUAUUUGC against MAGEA8: -0.105; UUAGGUUCAACAUCCACAA against SNRPD1: -2.57. On to UUGUGCACCACGAGCAUGG against B3GNT7, for which the seed-corrected z-score was -1.07. Next, UGAGGUACUCGCUUUCCUG against TCTE1: -0.587; UUUGGGACAAGGCACAAGC against PRKCDBP: 0.468; UCAGUUUGUAGUCAGAGCC against AP3S2: 0.309. Next, UAUUGAUGCUGCAUGACCC against ITGAM: 0.677; UUAGUGAUCUGAUAGUGGG against POGLUT1: 0.238; AAGCUUGCCAAUACCCUGG against RPLP2: -2.77. Next, AUAGGCUUCGUUAAUGAGC against YJEFN3: 1.04.

For AAACUGGUAAUAUGAAUUC against IQSEC2, the seed-corrected z-score stood at 1.31.

Sequence UCAAUUCAGACUGUAAUGC against PTPDC1 showed a seed-corrected z-score of -0.0227. In the case of UAUACUAUUGGUAAGUGCA against SND1-IT1, the seed-corrected z-score is -0.0514. Next, UAAGAUGAGAGAGUGUCCA against TAS2R1: 0.755; UCUGUUGCUGCCUAAACUC against TMEM198B: 0.298. Next, UAAGAAAUGAUGCUCAAUG against LMAN1L: -0.257; ACCGUUACAUAUUCUAUCC against SUPT6H: -4.84; UAAGCAUAUAUUCCCGUAC against CDC7: 0.52. Next, UGCACAUCCUUGUCUAUGC against SGSM2: 0.184; UUUAUAGUUGGUUAGGUUC against EPB42: -0.0918. AUCUGCAUAAUGCACAUUC against SLC15A5: the seed-corrected z-score is -2.92. In the case of UAGACUAACAUUGACUUAG against LOC150519 it was 0.00864; in that of UGCUGCUUCCCUAAGAUCC against ATG4A, 0.243; in that of UCCCUGAAUAGUGUGACAG against CCDC103, 0.246. Next, UAGGUGUUGAUGAUCUCCC against XAB2: -2.44; UCAGCUUCUACUCCGGUCU against DAPP1: -1.25. In the case of UUUAUUACAAUCCAAAAGU against HCST it was 0.824; in that of UACAGUUCCUCAAUGUUCA against IL1F10, 1.27.

These data come from PubChem BioAssay AID1159506 (National Center for Advancing Translational Sciences (NCATS), 2015).
